Measurements reported in PubChem BioAssay (NCI).
Compounds without any hit were thinned out: in the full panel of roughly 83,000, 20% have a hit.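 96-well plates, one dose, 48 hours. Percent growth reported; active if below 10.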 A number with no mark means an inactive call. The source made the active and inactive calls.

Columns and labels:
Test in all cases: NCI-60 one-dose screen, 48 h (100 = growth as untreated, 0 = no growth, -100 = all killed)
Details in all cases: 10 µM unless noted
SK-MEL-2 melanoma = system: SK-MEL-2 melanoma
EKVX NSCLC = system: EKVX NSCLC
SN12C renal = system: SN12C renal
UO-31 renal = system: UO-31 renal
ACHN renal = system: ACHN renal
CAKI-1 renal = system: CAKI-1 renal
A498 renal = system: A498 renal
CCRF-CEM leukemia = system: CCRF-CEM leukemia
MOLT-4 leukemia = system: MOLT-4 leukemia
TK-10 renal = system: TK-10 renal

Question: How did the growth (SK-MEL-2 melanoma) turn out when Cc1ccsc1[C@H]1c2[nH]c3ccccc3c2C[C@H]2C(=O)N(CCCCCCC(=O)NO)CC(=O)N12 was run?
Answer: 92%

Question: What about the growth (EKVX NSCLC) of the same molecule?
Answer: 87.3%

Question: What about the growth (SN12C renal) of the same molecule?
Answer: 86.5%

Question: What about the growth (UO-31 renal) of the same molecule?
Answer: 75.6%

Question: And the growth (ACHN renal)?
Answer: 93.5%

Question: What about the growth (CAKI-1 renal) of the same molecule?
Answer: 90.6%

Question: What about the growth (A498 renal) of the same molecule?
Answer: 109%

Question: What about the growth (CCRF-CEM leukemia) of the same molecule?
Answer: 26.5%

Question: And the growth (MOLT-4 leukemia)?
Answer: 40%

Question: How did the growth (SK-MEL-2 melanoma) turn out when CCCCSC1=C(Cl)CN(c2ccccc2)C1=O was run?
Answer: 121%

Question: What about the growth (EKVX NSCLC) of the same molecule?
Answer: 97.8%

Question: And the growth (SN12C renal)?
Answer: 94.6%

Question: And the growth (UO-31 renal)?
Answer: 92.2%

Question: And the growth (ACHN renal)?
Answer: 106%

Question: And the growth (CAKI-1 renal)?
Answer: 94%

Question: What about the growth (A498 renal) of the same molecule?
Answer: 108%

Question: What about the growth (CCRF-CEM leukemia) of the same molecule?
Answer: 117%

Question: And the growth (MOLT-4 leukemia)?
Answer: 105%

Question: What does the source list for O=C1Nc2ccccc2/C1=N\c1nnc(-c2ccccc2)o1?
Answer: growth (SK-MEL-2 melanoma): 96.4%; growth (EKVX NSCLC): 67.9%; growth (SN12C renal): 104%; growth (UO-31 renal): 75.5%; growth (ACHN renal): 88.2%; growth (CAKI-1 renal): 88.2%; growth (A498 renal): 90.7%; growth (CCRF-CEM leukemia): 96.2%; growth (MOLT-4 leukemia): 96.7%

Question: Which growth (SK-MEL-2 melanoma) does the source give for CCCc1cc2cc(-n3nc(CC)c4c3CC(C)(C)CC4=O)cc(NC3CCC(O)CC3)c2c(=O)[nH]1 (centres undefined) here?
Answer: 53.1%

Question: What about the growth (EKVX NSCLC) of the same molecule?
Answer: 52.4%

Question: And the growth (SN12C renal)?
Answer: 7.81% (active)

Question: And the growth (UO-31 renal)?
Answer: 14.1%

Question: What about the growth (ACHN renal) of the same molecule?
Answer: 8.86% (active)

Question: And the growth (A498 renal)?
Answer: 37%

Question: What about the growth (CCRF-CEM leukemia) of the same molecule?
Answer: 21.8%

Question: What about the growth (MOLT-4 leukemia) of the same molecule?
Answer: 15.3%

Question: Which results are given for N#Cc1c(-c2ccc(F)cc2)cc(-c2c[nH]c3ccccc23)nc1-c1c[nH]c2ccccc12?
Answer: growth (SK-MEL-2 melanoma): 96.1%; growth (EKVX NSCLC): 92.8%; growth (SN12C renal): 98.8%; growth (UO-31 renal): 84.7%; growth (ACHN renal): 102%; growth (CAKI-1 renal): 92.5%; growth (A498 renal): 89.4%; growth (CCRF-CEM leukemia): 102%; growth (MOLT-4 leukemia): 103%

Question: Which results are given for Clc1ccc2c(N/N=C/c3c[nH]c4ccccc34)ccnc2c1?
Answer: growth (SK-MEL-2 melanoma): -82.2% (active); growth (EKVX NSCLC): -79.3% (active); growth (SN12C renal): -77.2% (active); growth (UO-31 renal): -95.1% (active); growth (ACHN renal): -98.1% (active); growth (CAKI-1 renal): -97.5% (active); growth (A498 renal): -93.6% (active); growth (CCRF-CEM leukemia): -10% (active); growth (MOLT-4 leukemia): -48.5% (active)

Question: Which growth (SK-MEL-2 melanoma) does the source give for Clc1ccc(CSc2nnc(-c3ccc(Cl)cc3)n2-c2ccccc2)cc1 here?
Answer: 85.9%

Question: What about the growth (EKVX NSCLC) of the same molecule?
Answer: 86.6%

Question: What about the growth (SN12C renal) of the same molecule?
Answer: 82.9%

Question: And the growth (UO-31 renal)?
Answer: 68.2%

Question: What about the growth (ACHN renal) of the same molecule?
Answer: 55.5%

Question: And the growth (CAKI-1 renal)?
Answer: 62.9%

Question: And the growth (A498 renal)?
Answer: 68%

Question: What about the growth (CCRF-CEM leukemia) of the same molecule?
Answer: 97.4%

Question: And the growth (MOLT-4 leukemia)?
Answer: 92%

Question: How did the growth (SK-MEL-2 melanoma) turn out when CC(C)(C)Nc1nc2c(OCCc3ccccc3)cccn2c1-c1ccc([N+](=O)[O-])cc1 was run?
Answer: 60.5%

Question: What about the growth (EKVX NSCLC) of the same molecule?
Answer: 41.8%

Question: And the growth (SN12C renal)?
Answer: 75.5%

Question: And the growth (UO-31 renal)?
Answer: 31.6%

Question: What about the growth (ACHN renal) of the same molecule?
Answer: 54.4%

Question: What about the growth (CAKI-1 renal) of the same molecule?
Answer: 43.3%

Question: What about the growth (A498 renal) of the same molecule?
Answer: 97.7%

Question: And the growth (CCRF-CEM leukemia)?
Answer: 53.7%

Question: What about the growth (MOLT-4 leukemia) of the same molecule?
Answer: 18.1%

Question: CC1=C(C)C(=O)C(Nc2cccc(C)c2)=C(Br)C1=O was tested. Which growth (SK-MEL-2 melanoma) did it give?
Answer: 117%

Question: What about the growth (EKVX NSCLC) of the same molecule?
Answer: 68.7%

Question: And the growth (SN12C renal)?
Answer: 96.9%

Question: And the growth (UO-31 renal)?
Answer: 80.2%

Question: What about the growth (ACHN renal) of the same molecule?
Answer: 95.7%

Question: And the growth (CAKI-1 renal)?
Answer: 99.3%

Question: And the growth (A498 renal)?
Answer: 95.5%

Question: And the growth (CCRF-CEM leukemia)?
Answer: 16.5%

Question: What about the growth (MOLT-4 leukemia) of the same molecule?
Answer: -29.9% (active)

Question: How did the growth (EKVX NSCLC) turn out when Cn1cc(-c2nnc(N)nc2-c2c[nH]c3ccc(Br)cc23)c2cc(Br)ccc21 was run?
Answer: 103%

Question: And the growth (SN12C renal)?
Answer: 110%

Question: What about the growth (UO-31 renal) of the same molecule?
Answer: 84.2%

Question: What about the growth (TK-10 renal) of the same molecule?
Answer: 78.7%

Question: What about the growth (ACHN renal) of the same molecule?
Answer: 94.7%

Question: And the growth (CAKI-1 renal)?
Answer: 85.9%

Question: What about the growth (A498 renal) of the same molecule?
Answer: 93.6%

Question: And the growth (CCRF-CEM leukemia)?
Answer: 108%

Question: And the growth (MOLT-4 leukemia)?
Answer: 107%
